Assay outcomes from PubChem BioAssay.
An excerpt weighted towards active compounds, which were near 8% of everything screened.
Lassa entry inh – blocks Lassa virus binding to or entry into cells; actives 1.2% (n = 300,000); Potency, µM (top dose mostly 37.9 µM), without a hit: top-dose activity change, negative = inhibition, actives largely listed as inhibitors; Lassa virus pseudotype entry inhibition, cell reporter; calls by dose curve; tested in HEK293 cells; also: potency is read from the fitted curve at half-maximal effect; % is scaled to controls: 0 for no effect and ±100 for the full control effect; nearly all actives have a fitted effect of over 50% in size
HCMV antiviral – blocks human cytomegalovirus replication; HFF cells, HCMV-luciferase reporter, 72 h; stronger effect = lower value; activity change, negative = inhibition, % at 57.5 µM; actives 4.5% (n = 410,000); in the data active = activity change below about -60%; inconclusive = no clear call, values can overlap the other calls; inactive = above about -39%; also: % is scaled to controls: 0 for no effect and ±100 for the full control effect
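HFF cells seeded 16 h at 37C, treated with compounds, infected with luciferase-reporter HCMV at MOI 1 PFU/cell; luciferase read at 72 h post infection, normalized to buffer-only and Salinomycin controls.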
MARV entry inh – blocks Marburg virus binding to or entry into cells; Marburg virus pseudotyped entry inhibition, cell reporter; actives 1.8% (n = 300,000); Potency, µM (highest dose often 37.8 µM), inactives show top-dose activity change, negative = inhibition, most hits filed as inhibitors; calls by dose curve; tested in HEK293 cells; also: potency is read from the fitted curve at half-maximal effect; % is scaled to controls: 0 for no effect and ±100 for the full control effect
HCV inhibitor – HCV inhibition; Huh7.5.1 HCVcc-Cre infection, luciferase reporter, 44 h; Potency, µM (highest dose often 41.8 µM), for inactives: at the highest dose activity change, negative = inhibition, hits mostly inhibitors; AID 651820; actives 3.4% (n = 340,000); active = well fitted inhibition curve with a large enough effect; inconclusive = small, poorly fitted or top-dose-only effect, or another doubt; inactive = no such curve, though single readings can be large or run the other way; also: potency is read from the fitted curve at half-maximal effect; % is scaled to controls: 0 for no effect and ±100 for the full control effect
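Cells (1,000/well) were plated 4 h before compound, then infected with HCVcc-Cre virus (~0.5 moi). After 44 h further culture, infection was read as luciferase luminescence following a 15 min substrate incubation at room temperature.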
FMDV inh – foot and mouth disease virus antiviral activity. FMDV antiviral cell-based qHTS. Potency, µM (doses to about 57.9 µM), without a hit: at the top dose activity change, negative = inhibition, hits mostly inhibitors. actives 1.2% (n = 410,000). AID 1159524; calls by dose curve; tested in HEK293T cells; also: read-out not given here; potency is read from the fitted curve at half-maximal effect; % is scaled to controls: 0 for no effect and ±100 for the full control effect; nearly all actives have a fitted effect of over 45% in size
SARS PLP yeast – blocks SARS-CoV papain-like protease in a yeast assay | S. cerevisiae expressing SARS-CoV PLpro, growth rescue | Potency, µM (highest dose often 32.9 µM), without a hit: at the top dose activity, positive = growth rescue, usual class: activators | actives 0.19% (n = 330,000); calls by dose curve; also: potency is read from the fitted curve at half-maximal effect; 0% is about no effect; nearly all actives have a fitted effect of over 55% in size
Starred values were filed as active, the others as inactive; ! = not confirmed by another sample; [ ] = dose if it differs, or a comment.

What do the screens show for `CC1CCN(CC(=O)N2CCCc3c2c(=O)oc2ccc(OCc4ccccc4)cc32)CC1`?
Lassa entry inh: 0.63µM*!; HCMV antiviral: -9; MARV entry inh: 7.1µM*; HCV inhibitor: inconclusive; FMDV inh: inconclusive; SARS PLP yeast: 4%[6.58 µM]

What do the screens show for `O=C(Nc1cc(Cl)ccc1Cl)c1cc2nc(-c3ccc4c(c3)OCO4)cc(C(F)(F)F)n2n1`?
Lassa entry inh: 8%[46.1 µM]; HCMV antiviral: 13; MARV entry inh: 3%[46.1 µM]; FMDV inh: -19%

What do the screens show for `Cn1c(-[n+]2c(-c3ccccc3)cc(-c3ccccc3)cc2-c2ccccc2)nc2c([N+](=O)[O-])cccc21`?
Lassa entry inh: inconclusive; HCMV antiviral: -60*; MARV entry inh: inconclusive; HCV inhibitor: inconclusive; FMDV inh: -4%; SARS PLP yeast: 1%

Results for COc1ccc(/C(C)=N/Nc2ccc(C(=O)O)cc2)cc1OC ?
Lassa entry inh: inconclusive; HCMV antiviral: 21; MARV entry inh: inconclusive; HCV inhibitor: 4%; FMDV inh: -15%; SARS PLP yeast: 5%

Results for NC(=O)CSc1nc2cc(Cl)ccc2c(=O)n1C1CCCCC1 ?
Lassa entry inh: 19%[46.1 µM]; HCMV antiviral: -14; MARV entry inh: inconclusive; HCV inhibitor: 11µM*; FMDV inh: -20%; SARS PLP yeast: -3%

Results for COc1ccc(Nc2c3c(nc4ccc(NC(=O)c5cc(Cl)ccc5OC)cc24)CCCC3)cc1OC ?
Lassa entry inh: inconclusive; HCMV antiviral: -108*; MARV entry inh: inconclusive; FMDV inh: 32µM*

How did CCCCN(CC)CCCNC(=O)c1csc2c1CCCCC2 do in these assays?
Lassa entry inh: -25%; HCMV antiviral: inconclusive; MARV entry inh: inconclusive; HCV inhibitor: 35µM*; FMDV inh: inconclusive; SARS PLP yeast: 1%

Results for CCOc1ccc(-c2cc3nc(C4CCN(C(=O)OC(C)(C)C)CC4)c(C(=O)Nc4c(C)cccc4C)cn3n2)cc1 ?
Lassa entry inh: -4%[46.1 µM]; HCMV antiviral: -18; MARV entry inh: 7.1µM*; FMDV inh: -6%

What do the screens show for `Cc1ccc(C2=NN(C(=O)CCl)C(c3cccs3)C2)o1` (stereo not drawn)?
Lassa entry inh: inconclusive; HCMV antiviral: -100*; MARV entry inh: inconclusive; HCV inhibitor: inconclusive; FMDV inh: 14µM*; SARS PLP yeast: -28%

Results for COC(=O)CN1C(=O)[C@@H]2[C@H](C1=O)[C@@H]1CC(C(=O)OC)=C[C@@H](C(=O)OC)[C@@H]3C1=C(C(=O)[C@@]3(C)NC(=O)c1ccccc1)[C@@H]2C ?
HCMV antiviral: -66*; HCV inhibitor: -21%; FMDV inh: -9%

What do the screens show for `CS(=O)(=O)c1ccc(Nc2cc3c(cn2)ncn3Cc2ccco2)cc1`?
HCMV antiviral: -18

What do the screens show for `Cc1ccc(Sc2ccc(NC(=O)CCl)cc2)cc1C`?
Lassa entry inh: inconclusive; HCMV antiviral: 27; MARV entry inh: inconclusive; HCV inhibitor: inconclusive; FMDV inh: 28µM*; SARS PLP yeast: -29%

Results for CNC[C@H](Cc1ccccc1)NC[C@@H](Cc1cccc2ccccc12)NCCc1ccc(C)cc1 ?
HCMV antiviral: inconclusive; HCV inhibitor: 14%; FMDV inh: -28%; SARS PLP yeast: -11%

Results for O=C1[C@H]2[C@H]3[C@H](O)[C@H](O)C/C(=N\OCc4ccccc4)[C@H]3CC[C@H]2C(=O)N1C[C@@H]1CCCO1 ?
MARV entry inh: -7%[14.2 µM]

Results for CN1CCN(c2nc(-c3ccccc3)nc(-c3ccc(F)cc3)c2C#N)CC1 ?
Lassa entry inh: -13%[46.1 µM]; HCMV antiviral: -34; MARV entry inh: 11µM*; HCV inhibitor: inconclusive; FMDV inh: -12%; SARS PLP yeast: 0%

How did COc1ccc(N(C)C(=O)c2cn(CC(C)C)c(=O)c3cc(OC)c(OC)cc23)c(OC)c1 do in these assays?
HCMV antiviral: -1; HCV inhibitor: -15%; FMDV inh: -24%; SARS PLP yeast: 4%

How did CC(=O)[C@]1(O)CCC2C3CCC4=CC(=O)CC[C@@]4(C)C3CC[C@]21C (stereo partly drawn) do in these assays?
FMDV inh: -13%

Results for O=C(CCN1C(=O)/C(=C/c2ccccc2)SC1=S)Nc1ccccn1 ?
HCMV antiviral: -12; HCV inhibitor: -7%; FMDV inh: -16%; SARS PLP yeast: 5%

What do the screens show for `COc1ccc(OC)c(C(c2nnnn2CCc2ccccc2)N2CCN(c3ccccc3)CC2)c1` (stereo not drawn)?
Lassa entry inh: 10µM*; HCMV antiviral: -12; MARV entry inh: inconclusive; HCV inhibitor: inconclusive; FMDV inh: 18%; SARS PLP yeast: 1%

How did CCn1c(NCc2cc(Cl)ccc2O)nc2ccccc21 do in these assays?
HCMV antiviral: 0; HCV inhibitor: 32µM*; FMDV inh: -24%; SARS PLP yeast: -1%

What do the screens show for `CCOC(=O)C[C@@H](C#N)c1cn(C)c2ccccc12`?
MARV entry inh: -18%

How did Cc1oc2ccccc2c1CC(=O)NCCCN(C)C do in these assays?
HCMV antiviral: -64*; HCV inhibitor: -13%; FMDV inh: -20%; SARS PLP yeast: -1%

What do the screens show for `COc1ccc(Cl)cc1NC(=S)NN1CCOCC1`?
Lassa entry inh: 4%[46.1 µM]; HCMV antiviral: inconclusive; MARV entry inh: -1%[46.1 µM]; HCV inhibitor: 10%; FMDV inh: 7%; SARS PLP yeast: 0%

Results for CCc1noc(-c2ccc(N3CCCCC3)c([N+](=O)[O-])c2)n1 ?
Lassa entry inh: -10%[46.1 µM]; HCMV antiviral: 76; MARV entry inh: -9%[46.1 µM]; FMDV inh: 7%

How did CCOC(=O)c1cc(CC)sc1NC(=O)CC1Sc2ccc(C(F)(F)F)cc2NC1=O (stereo not drawn) do in these assays?
Lassa entry inh: 0%; HCMV antiviral: -8; MARV entry inh: inconclusive; HCV inhibitor: 23%; FMDV inh: -18%; SARS PLP yeast: inconclusive

How did Cc1cc(N2CCOCC2)nc2ccc(NC(=S)N3CCCCC3C)cc12 (stereo not drawn) do in these assays?
Lassa entry inh: inconclusive; HCMV antiviral: inconclusive; MARV entry inh: 2.8µM*; HCV inhibitor: inconclusive; FMDV inh: 30%; SARS PLP yeast: -6%

How did NC(=S)N/N=C/c1cccc(O)c1O do in these assays?
Lassa entry inh: inconclusive; HCMV antiviral: -100*; MARV entry inh: inconclusive; HCV inhibitor: inconclusive; FMDV inh: 24%; SARS PLP yeast: 1%

Results for CCOC(=O)CC(NC(=O)CCc1c(C)nc2c(c(C)nn2-c2ccc(C)c(C)c2)c1C)c1ccc(C)cc1 (stereo not drawn) ?
Lassa entry inh: 29%[46.1 µM]; HCMV antiviral: 2; MARV entry inh: -19%[46.1 µM]; FMDV inh: 12%

Results for CCc1ccc(CNC(=O)CSc2cc(=O)n(C)c3ccc(Cl)cc23)cc1 ?
Lassa entry inh: -24%[46.1 µM]; HCMV antiviral: 0; MARV entry inh: 4%[46.1 µM]; FMDV inh: 13%
